Consider 97 molecules from ChEMBL document CHEMBL3988442, “University of Dundee, Small-Polar-MMV Screening Library” (2021).

The whole screen tested about 48,000 compounds, of which about 13,000 (27%) showed an effect of 50% or more. The list shows a part of the results.

For this test, the system named is Wolbachia pipientis. Kind of test: Anti-Wolbachia Cell-Based Screen. Type of test: functional. Also on record: scale not given: in the data most compounds retested in dose-response had high values. The conditions noted are these: 5 µM.
For `CCOC(C)c1nc(CN2CCN(c3nccc(C)n3)CC2)cs1` (configuration not stated), the “Percent Effect” value is -8.527%.
Regarding `O=c1c(-c2ccnc(NC3CCOCC3)n2)cnc2sc(Cl)cn12`, the “Percent Effect” value was found to be -8.128%.
The same measure for `CCS(=O)(=O)N1C[C@H]2CC[C@@]3(N=C(C)N(CC(C)C)C3=O)[C@H]2C1`: 17.11%.
Turning to `CC(C)c1nc(CN2CCCC(O)C2)cs1` (configuration not stated), the “Percent Effect” value is recorded as 12.3%.
The value for `Cl.Cn1ncc2c1CCCC2NCc1cc(Br)cs1` (configuration not stated) was 7.416%.
Regarding `O=C(O)C(F)(F)F.O=C(c1cnccn1)N1CCN2C[C@H](OCc3ccccc3)C[C@H]2C1`, the “Percent Effect” value is on record as 0.9926%.
Turning to `CNc1cccc(CC2COCCN(C(=O)c3cncs3)C2)n1` (configuration not stated), the “Percent Effect” value is listed as 126.5%.
Turning to `COc1ccc(C(=O)N(C)Cc2cc(C)on2)c(OC)c1`, the “Percent Effect” value is recorded as -3.822%.
In the case of `Cc1cc(NC(=O)N2CCN(c3nc(C)c(C)s3)CC2)no1`, the “Percent Effect” value is given as -7.587%.
The value for `Cc1nsc(NC(=O)N2CCc3sccc3C2)n1` was 105.8%; that for `CCCC1CCCN(C(=O)Nc2ccnc(C(=O)N(C)C)c2)CC1` (configuration not stated) was -1.886%.
The value for `Fc1ccc(N2CCCN(c3ccc(Cn4ccnc4)cn3)CC2)cc1` was 119.2%; that for `NC(=O)Nc1cc(F)ccc1SCC(F)F` was -8.756%; that for `Cn1cc(C(C)(O)CNC(=O)c2cc(Br)cn2C)cn1` (configuration not stated) was 0.5421%.
As to `O=C(O)C(F)(F)F.c1coc(CN2CCO[C@H]3[C@H](OCC4CCCC4)CC[C@@H]32)c1`, the “Percent Effect” value is given as 101%.
As to `Cc1nc2cc(O)nn2c(C)c1CCC(=O)N(C)CCC(C)C`, the “Percent Effect” value turned out to be 96.83%.
For the molecule `COc1ccc(-c2n[nH]cc2CN(C)Cc2nonc2C)c(F)c1`, the “Percent Effect” value came out at -4.147%.
Consider `CC(C)n1cnc2c1C(C(=O)N1CCCC1)N(S(C)(=O)=O)CC2` (configuration not stated), for which the “Percent Effect” value worked out at -12.38%.
As to `CN(C)CCCNC(=O)c1ccnc(OCc2ccccc2)c1`, the “Percent Effect” value is on record as -11.72%.
Regarding `Cc1ccc(CNC2(Cc3cc(-c4ccccn4)on3)COC2)o1`, the “Percent Effect” value was -9.349%.
With `Cc1cccnc1N1CCN(C(=O)CCc2cn3ccccc3n2)CC1`, the “Percent Effect” value was determined as -2.508%.
Take `Cc1cc(NC(=O)N2CCCC(O)C2)nn1-c1ccccc1Cl` (configuration not stated): the “Percent Effect” value stood at -23.68%.
The value for `CC(C)(C)c1nc(CN(CCC2CCCCC2)CC(N)=O)no1` was 228.2%; that for `CNC(=O)CNC(=O)c1ccc(-c2scnc2C)nc1` was 75.09%.
For `COc1ccc(C(=O)NCCN2CCC(c3cccs3)CC2)cc1OC`, the “Percent Effect” value worked out at 108.4%.
For the molecule `CC(C)CCC1=NC2(CCN(C(=O)N3CCN(C)CC3)CC2)C(=O)N1`, the “Percent Effect” value is given as 15.84%.
Consider `CC(NC(=O)N(C)Cc1cnn(C)c1)c1nncn1C` (configuration not stated), for which the “Percent Effect” value worked out at -30.3%.
In the case of `CCc1nc(CN(C)C2CCN(CCS(C)(=O)=O)C2)no1` (configuration not stated), the “Percent Effect” value was 2.202%.
As for `Cc1cc(C)c2ncn(CCC(C)O)c(=O)c2c1` (configuration not stated), the “Percent Effect” value stood at -16.19%.
On to `Cc1ncc(CN2CCC(c3ccnn3C)CC2)n1-c1ccccc1`, for which the “Percent Effect” value is 4.232%.
`O=C(CCC1CC1)N1C[C@@H](CN2CCCC2)[C@@H](CO)C1`: the “Percent Effect” value is reported as -10.86%.
Regarding `CC(=O)N[C@@H]1CN(C(=O)CC2CCOCC2)C[C@H]1O`, the “Percent Effect” value is on record as 144.5%.
`CCOC(=O)[C@H]1[C@@H](O)C(=O)N(C)C12CCN(S(=O)(=O)CC)CC2`: the “Percent Effect” value was 107.6%.
On to `Cc1ccc(-n2nnnc2C2(NCc3ccco3)CCCC2)cc1`, for which the “Percent Effect” value worked out at 2.087%.
Regarding `CC(C)CCn1cc(C(C(=O)O)N2CCC(c3ccncc3)CC2)cn1` (configuration not stated), the “Percent Effect” value came out at 105.9%.
Regarding `CCOC(=O)c1ccc(CNC(=O)c2ccon2)o1`, the “Percent Effect” value is on record as 45.33%.
Turning to `Cn1ncc2c(=O)[nH]c(CN3CCCC3Cc3ccccc3)nc21` (configuration not stated), the “Percent Effect” value was -2.22%.
Take `C/C=C(/C)C(=O)NS(=O)(=O)c1ccc(C(F)(F)F)cc1`: the “Percent Effect” value was -1.888%.
The value for `COc1ccc(F)c(-c2cc(O)nc(N)n2)c1` was -16.24%; that for `Cc1ccc(S(=O)(=O)N2CCN(C)C3(CCC(=O)N(C)CC3)C2)s1` (configuration not stated) was 14.37%; that for `Cc1nnc([C@H]2C[C@H]3CN(C(=O)Cc4ccc(F)cc4)CC[C@@H]3O2)o1` was -15.1%.
`CCN1C[C@H]2CCN(C(=O)C3CCCO3)CC[C@H]2S1(=O)=O` (some centres not stated): the “Percent Effect” value is recorded as -2.394%.
The value for `CNC(=O)N1CCOC(C)(c2cnn(C)c2)C1` (configuration not stated) was -1.831%; that for `O=C(O)C(F)(F)F.O=C1CC(c2ccccc2)C2(CCN(C(=O)c3ccncc3F)CC2)N1` (configuration not stated) was 7.558%; that for `Cc1oncc1C(=O)N[C@@H]1CN(Cc2ccoc2)C[C@@H]2CCCO[C@@H]21.O=C(O)C(F)(F)F` was 105.5%.
For the molecule `CCN(CC)c1ncc(CNCC2CCCn3ccnc32)s1` (configuration not stated), the “Percent Effect” value came to 9.152%.
Take `CC(C)CN1CCC(N2CCC(C(=O)N(C)C)CC2)CC1.O=C(O)C(F)(F)F.O=C(O)C(F)(F)F`: the “Percent Effect” value amounted to 126.3%.
Regarding `Cn1cc(N2CCC3(CCN(S(=O)(=O)C4CC4)C3)C2=O)cn1` (configuration not stated), the “Percent Effect” value was -13.56%.
With `CCCS(=O)(=O)N1CC[C@@H]2[C@@H]1CC(=O)N2Cc1csc(C)n1`, the “Percent Effect” value is 71.41%.
`Cn1ccc(C(=O)NC2CCC23CCN(C(=O)c2cnccn2)CC3)c1` (configuration not stated): the “Percent Effect” value is on record as 13.19%.
For the molecule `CCOC(=O)CCCNC(=O)CN1CCN(c2ncccn2)CC1`, the “Percent Effect” value is -1.703%.
On to `O=C(NCC1CC1)[C@H]1C[C@@H]2CN(C(=O)NCC3CCCCC3)C[C@H]1O2`, for which the “Percent Effect” value is 9.811%.
The same measure for `Cc1nc(-c2ccccc2)n(CC(=O)NC(C2CC2)C2CC2)n1`: -13.82%; for `O=C(O)C(F)(F)F.O=C(O)C(F)(F)F.c1cncc(COCc2nnc3n2CCN(Cc2ccoc2)C3)c1`: 7.608%; for `O=C(NC1CCC1)[C@H]1C[C@@H]2CN(CC3CC3)C[C@H]1O2.O=C(O)C(F)(F)F`: 120%.
Regarding `CSCc1noc(CN2CCC3(CC2)CC(=O)N(CC=C(C)C)C3)n1`, the “Percent Effect” value turned out to be 10.72%.
As to `CN1CCC(NC(=O)c2cc(C3CCCCC3)nc3ccccc23)CC1`, the “Percent Effect” value amounted to 113.5%.
Take `COc1cccc(-c2cc(NCc3cscn3)n(C)n2)c1`: the “Percent Effect” value was -6.796%.
Take `CSc1ncccc1C(=O)N1CCC(c2nc3c(C)cccc3[nH]2)CC1`: the “Percent Effect” value is -2.536%.
In the case of `O=C(O)C(F)(F)F.O=C([C@H]1C[C@H]2OCC[C@H]2N(C(=O)c2ccccn2)C1)N1CCCCO1`, the “Percent Effect” value is on record as -2.538%.
Take `Cc1n[nH]c(C2CN(Cc3csc(C4CCCC4)n3)CCO2)n1` (configuration not stated): the “Percent Effect” value is recorded as 6.822%.
As to `CSc1ccc(OC(C)C(=O)Nc2cc(C)n[nH]2)cc1` (configuration not stated), the “Percent Effect” value is -10.9%.
Take `CC(C)c1ccc(CNC(c2ccc(F)cn2)C(C)C)cc1` (configuration not stated): the “Percent Effect” value was found to be 100.5%.
As to `Cc1ccc(N2N=C(C(=O)NCC3CC3)S(=O)(=O)c3cccnc32)cc1`, the “Percent Effect” value is recorded as 113.2%.
The same measure for `Cc1noc(C)c1CN(C)Cc1csc(-c2ccc(C(C)C)cc2)n1`: -1.572%; for `Nc1cnc(-c2cccc3ccnn23)cn1`: -6.103%; for `Cc1cc(CN(Cc2ccccc2)CC(O)c2cccs2)on1` (configuration not stated): -11.7%.
Regarding `CC(C)NC(=O)N1CCC2(CC1)[C@@H]1CN(C(=O)N(C)C)C[C@@H]1C(=O)N2C`, the “Percent Effect” value is reported as -31.71%.
The value for `Cc1nc(C)c(C(=O)N2CCc3[nH]nc(COc4ccccc4)c3C2)s1` was 5.403%; that for `CC(C)Oc1cc(N2CCC3(CC2)[C@H](O)C[C@@H]3O)nc(N)n1` was 12.72%; that for `CC(=O)NC[C@@H]1C=C(C)[C@H](CC(=O)NCCN(C)C)C[C@H]1C(C)C` was 6.725%.
For the molecule `COc1cc(C)c2c(c1C)C[C@H]([C@H](C)C(=O)O)CC2`, the “Percent Effect” value is on record as -11.67%.
In the case of `COc1ccc(C(=O)Nc2ccccc2-c2ccc(=O)n(C)n2)cc1`, the “Percent Effect” value worked out at 17.03%.
For `CCN1CC2(CC1=O)CN(C(=O)NC(C)C)CCN(C(=O)C(C)C)C2` (configuration not stated), the “Percent Effect” value came to 117.3%.
Consider `CCOC(=O)C1CSCCN1C(=O)c1ccc(-n2nc(C)cc2C)cc1` (configuration not stated), for which the “Percent Effect” value was 16.86%.
For the molecule `CC(=O)Nc1ccc(OCc2noc(C(=O)N3CCCC3)n2)cc1`, the “Percent Effect” value was 120.5%.
`CC(=O)N1CCN(C(=O)C(C)Nc2ccc3ncsc3c2)CC1` (configuration not stated): the “Percent Effect” value is recorded as -9.61%.
As to `Cc1cnc(CN(C)C2CCN(CCc3cnn(C)c3)C2)o1` (configuration not stated), the “Percent Effect” value was -1.466%.
In the case of `Cc1nccc(N2CCC(=O)N(Cc3ccc(F)cc3)C(C(C)C)C2)n1` (configuration not stated), the “Percent Effect” value was found to be -4.712%.
For the molecule `O=C(O)C(c1cccc2c1OCC2)N1CCC(N2CCSCC2)CC1` (configuration not stated), the “Percent Effect” value is given as 4.197%.
In the case of `c1ccc(-c2cc(NCCCC3CCOC3)n3nccc3n2)cc1` (configuration not stated), the “Percent Effect” value is on record as -17.54%.
In the case of `CN(C)C(=O)COC1COC2(CCN(CC3CCOCC3)CC2)C1.O=C(O)C(F)(F)F` (configuration not stated), the “Percent Effect” value was 121.3%.
Turning to `CCNC(=O)C1CCN(Cn2nc(-c3ccc(F)cc3)oc2=O)CC1`, the “Percent Effect” value is recorded as 109.5%.
The same measure for `Cn1ccnc1CN1CCC2(CC1)CC(Nc1ccccn1)CO2` (configuration not stated): -5.655%; for `CC(C)OCCN(C)CC(c1cccs1)N1CCOCC1` (configuration not stated): -0.1545%.
Regarding `CCn1cc(NC(=O)NC2CCCc3c2cnn3CCO)cn1` (configuration not stated), the “Percent Effect” value is recorded as 0.905%.
In the case of `Cc1nc(Cn2cc(I)cc(C)c2=O)oc1C`, the “Percent Effect” value is on record as 3.254%.
For `CN(C)CCN1CC[C@@H]2[C@@H]1CCN2C(=O)c1cccc(Cl)c1`, the “Percent Effect” value is -16.88%.
Turning to `CC(C(=O)N1CCn2cncc2C1)N1CCCC1` (configuration not stated), the “Percent Effect” value is 4.282%.
In the case of `Cc1ccc(CCCC(=O)N2CC(=O)Nc3cccnc32)s1`, the “Percent Effect” value was -7.748%.
In the case of `CC(C)NC(=O)N1CCN(C(=O)N(C)C)CC2(CC(=O)N(C)C2)C1` (configuration not stated), the “Percent Effect” value worked out at 11.38%.
Regarding `O=C(O)C1CCN(c2ccc(Sc3ccc(Br)cc3)nn2)CC1`, the “Percent Effect” value is listed as -8.294%.
On to `CCCc1cc(NC(=O)c2cccc(N3CCCNC3=O)c2)n[nH]1`, for which the “Percent Effect” value is 11.29%.
The same measure for `CC(C)COC(=O)N1CC(=O)N(Cc2ccco2)CC(O)C1` (configuration not stated): 111.6%; for `CCOCC1c2c(cnn2C)CCN1C(=O)c1ccncn1.O=C(O)C(F)(F)F` (configuration not stated): -13.88%; for `O=C(NC1CCC1)[C@H]1C[C@@H]2CN(S(=O)(=O)c3ccccc3)C[C@H]1O2`: 5.233%.
In the case of `Cc1noc(CN(C)c2nc(-c3ccco3)nc3c2CCN(C)CC3)n1`, the “Percent Effect” value is recorded as 89.77%.
